Measured values from PMC5540273 (PLoS ONE, 2017).

Assays:
Conditions in all cases: concentration: 1 μM,replicates: in singlicate; n = 1
AAK1 = test system: AAK1
ABL1-nonphosphorylated = test system: ABL1-nonphosphorylated
ABL1-phosphorylated = test system: ABL1-phosphorylated
ABL2 = test system: ABL2
ACVR1B = test system: ACVR1B
ACVR1 = test system: ACVR1
ACVR2A = test system: ACVR2A
ACVR2B = test system: ACVR2B
ACVRL1 = test system: ACVRL1
ADCK3 = test system: T1, ADCK3
T1 construct: gene CABC1

ADCK4 = test system: ADCK4
AKT1 = test system: AKT1
AKT2 = test system: AKT2
AKT3 = test system: AKT3
ALK = test system: ALK
AMPK-alpha1 = test system: T2, AMPK-alpha1
T2 construct: gene PRKAA1

AMPK-alpha2 = test system: T3, AMPK-alpha2
T3 construct: gene PRKAA2

ANKK1 = test system: ANKK1
ARK5 = test system: T4, ARK5
T4 construct: gene NUAK1

ASK1 = test system: T5, ASK1
T5 construct: gene MAP3K5
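Also: KINOMEscan kinase panel screen.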

Compound	%Inh (AAK1) [%]	%Inh (ABL1-nonphosphorylated) [%]	%Inh (ABL1-phosphorylated) [%]	%Inh (ABL2) [%]	%Inh (ACVR1B) [%]	%Inh (ACVR1) [%]	%Inh (ACVR2A) [%]	%Inh (ACVR2B) [%]	%Inh (ACVRL1) [%]	%Inh (ADCK3) [%]	%Inh (ADCK4) [%]	%Inh (AKT1) [%]	%Inh (AKT2) [%]	%Inh (AKT3) [%]	%Inh (ALK) [%]	%Inh (AMPK-alpha1) [%]	%Inh (AMPK-alpha2) [%]	%Inh (ANKK1) [%]	%Inh (ARK5) [%]	%Inh (ASK1) [%]
CCOC(=O)N1CCC(n2cnc(-c3ccc(F)cc3)c2-c2ccnc(N)n2)CC1 [SB-219952]	0	60	2	0	33	28	0	0	10	15	20	7	0	24	0	99.8	4	0	0	0
Cl.Nc1n[nH]c2cc(-c3ccccn3)ccc12 [GSK2189892]	17	0	0	0	0	10	0	6	0	11	17	0	0	0	16	0	1	0	0	0
C[C@@H](Oc1cc(-n2cnc3cc(-c4ccncc4)ccc32)sc1C(N)=O)c1ccccc1Cl [GSK479719]	61	0	25	22	0	10	0	0	0	12	9	0	6	0	31	5	17	0	75	4
COC(=O)c1cccc(NC(=O)NC2CCN(c3ccnc(NCc4ccc(F)cc4)n3)CC2)c1 [GSK1379860]	0	0	0	14	0	0	0	23	0	5	18	0	0	0	30	0	0	0	10	0
Cc1cccc2c(-c3ccncc3)c(-c3ccc(F)cc3)nn12.Cl [GW461487]	14	0	0	5	18	9	0	11	0	18	28	0	2	0	7	17	0	24	11	1
